Screen size: about 68,000 compounds; about 2,700 (4%) showed an effect of 50% or more. This is one part of a sample in which strong results are shown more often than they occur.
System: Plasmodium berghei
Test: Screen against P. berghei liver stage (PbLuc), transformed with Luciferase, at 2uM
Type: functional, HepG2
Conditions: tested at 2 uM

| SMILES | INHIBITION |
| --- | --- |
| CC(C#N)CN(C)Cc1cc(Cl)cc2cccnc12 (stereo not drawn) | 28.91% |
| CCNC(=O)[C@@H]1CCCN1C1(C(=O)NC)CCC1 | 10.65% |
| CCc1cc(C)c(C(=O)N2CCCC2CC(=O)c2cnn(C)c2)o1 (stereo not drawn) | 9.3% |
| Cc1nc(N(C)C)nc(N(C)Cc2cnccn2)c1C | 20.29% |
| CCC1CN(CC(=O)N2CCC2)CCN1CCOC (stereo not drawn) | 24.15% |
| CC(C)C(CNCc1cccc2c1OCO2)N1CCOCC1 (stereo not drawn) | 21.72% |
| COc1ccc(CN2CCc3sccc3C2C)cc1CN1CCOCC1 (stereo not drawn) | 56.39% |
| Cc1ncc(CN2CCN(C(=O)N(C)C)[C@@H]3CS(=O)(=O)C[C@@H]32)cn1 | 55.99% |
| O=C(NCC1CC1)C1CCC2(CCN(C(=O)c3cccnc3)CC2)O1 (stereo not drawn) | 22.71% |
| CCc1nc(CC2CN(c3ncnc4sc(C)c(C)c34)CCO2)no1 (stereo not drawn) | -7.81% |
| CSCC(C)(O)CNc1cccc(F)c1C#N (stereo not drawn) | 52.6% |
| CCN(CC)C1(Cc2cc(-c3cccc(O)c3)on2)COC1 | 10.08% |
| O=C(CCn1cc(Cl)cn1)N1CCN(CC2CC2)[C@@H]2CS(=O)(=O)C[C@@H]21 | 59.48% |
| Cc1nn(C)c(C)c1C1CCCN1Cc1nc2ccccc2n1C (stereo not drawn) | 53.11% |
| COc1ccc(CCNCc2c(C)nn(C)c2N(C)C)cc1OC | 7.74% |
| CCn1c(C)nnc1CN(C)C1CCN(Cc2nnc(C3CC3)o2)C1 (stereo not drawn) | 12.75% |
| CCC(NC(=O)c1ccc2[nH]ccc2c1)C(=O)N1CCOCC1 (stereo not drawn) | 5.98% |
| O=C(O)c1c(Cl)ncn1-c1ccccc1 | 19.33% |
| O=C(N[C@@H]1CN(CC2CC2)[C@@H]2CCCO[C@@H]21)c1cscn1 | 17.24% |
| COc1ccc(CNC(=O)N2CCN(C)[C@@H]3CS(=O)(=O)C[C@@H]32)cc1 | -47.18% |
| COc1ccc2cc(NC(=O)CCNc3nc(C)cc(C)n3)cnc2c1 | -6.83% |
| COCCN1C[C@H]2CN(Cc3cccc(OC)c3)CCN2C1=O | 36.44% |
| c1cc(-c2cncc(C3CCNCC3)n2)n[nH]1 | 29.25% |
| Cc1cccc(CS(=O)(=O)c2nnc(N3CCOCC3)s2)c1 | 22.34% |
| CN(CCCOc1ccccc1)Cc1nc2c(cnn2C)c(=O)[nH]1 | -31.57% |
| Cc1c(Cl)c(C(=O)N2CC(c3cccnc3)C2)nn1C | 7.62% |

| SMILES | INHIBITION |
| --- | --- |
| Cc1cc(=O)n2ncnc2n1CC(O)COCc1ccccc1Cl (stereo not drawn) | 19.59% |
| CCC(C)c1noc(C2CCN(C(=O)c3cccnc3)CC2)n1 (stereo not drawn) | -59.73% |
| O=c1c(=CS(=O)(=O)Nc2ccccc2)[nH]c(=O)n2cccc12 | 53.68% |
| NCCO[C@H]1C[C@@H](O)C12CCN(C1Cc3ccccc3C1)CC2 | -17.86% |
| CCn1nc(C)c(CN(CCOC)C(=O)c2cnc(C)nc2O)c1C | 48.68% |
| COc1ccc(C(=O)Nc2cc(CC(C)C)nn2C)cc1 | 19.35% |
| Cc1ncccc1NC(=O)[C@H]1C[C@@H]2CCN(Cc3ccsc3)C[C@H]2O1 | -30.39% |
| CN1C(=O)CCC12CCC(NCc1ccsc1)CC2 (stereo not drawn) | 51.81% |
| CCOC(=O)COC1CCN(C(C)=O)CC(=O)N(C)c2ccccc21 (stereo not drawn) | 19.99% |
| CC(C)Nc1cccc(CC2CCN(C)C2)n1 (stereo not drawn) | -5.42% |
| O=C(COc1coc(CN2CCOCC2)cc1=O)Nc1ccc(Cl)cc1 | 16.49% |
| CSc1ncccc1C(=O)Nc1ccc(Cn2ccccc2=O)cc1 | 52.45% |
| Cc1cccc(N2CCC(NC(=O)CCCc3cccs3)CC2)n1 | -52.85% |
| Cc1ccc(C)n1-c1c(C(=O)NCC(C)N(C)C)cnn1C (stereo not drawn) | 28.5% |
| c1cnc(-c2nn3c(CN4CCOCC4)nnc3s2)cn1 | 26.03% |
| CCCc1cc(=O)[nH]c(-c2cccc(CN3CCN4CCCC4C3)c2)n1 (stereo not drawn) | -19.98% |
| CCCc1nnc(NC2CCN(C3CCOCC3)CC2)o1 | 45.66% |
| CN(CCC#N)C(=O)CN(C1CC1)C1CCc2ccccc21 (stereo not drawn) | 63.73% |
| COCCC(=O)N1CCC(NC(=O)c2cscc2C)CC1 | 16.72% |
| CC(=O)NCC(=O)N1CCCC1c1ccc(CN2CCOCC2)cn1 (stereo not drawn) | 26.22% |
| Cc1cccc(-c2ncc(CNC(C)CO)cn2)c1 (stereo not drawn) | -53.16% |
| CC(NC(=O)COc1cccc[n+]1[O-])C1CC1 (stereo not drawn) | 25.69% |
| COc1ccc(-c2nnc(SC(C)C(=O)NC(C)(C)C)[nH]2)c(OC)c1 (stereo not drawn) | -42.16% |
| CCn1c(CC2CCN(C(=O)C3CCOC3)CC2)nn(C)c1=O (stereo not drawn) | -47.18% |
| CSc1ccc(C(=O)C2CCCN(C(=O)CCn3cncn3)C2)cc1 (stereo not drawn) | 55.25% |
| Cc1noc(C)c1CN1CCC2(CC1)NC(=O)CC2c1ccccc1 (stereo not drawn) | 20.01% |

| SMILES | INHIBITION |
| --- | --- |
| Cc1ccc(CN2CCc3onc(C(=O)Nc4cccnc4)c3C2)o1 | 34.37% |
| CN(CC1CCCCO1)S(=O)(=O)c1cccc(C(=O)N2CCOCC2)c1 (stereo not drawn) | -40.47% |
| N#Cc1cn(C2CC2)c(=O)n(CC(O)c2ccc(Cl)cc2)c1=O (stereo not drawn) | 28.33% |
| CC(C)(C(=O)N1CCC(C(N)=O)C1)c1ccccc1F (stereo not drawn) | 60.9% |
| COc1ncc(C(F)(F)F)c(C(=O)O)c1Cl | 30.38% |
| Cc1cc(C(=O)N2C[C@H](c3ccccc3)[C@@H](N)C2)c2ccc(F)cc2n1 | 2.31% |
| COc1ccc2[nH]c(=O)c(CN(C)CCN3CCCC3)cc2c1 | 56.16% |
| CCc1noc(CS(=O)(=O)Cc2ccccc2Cl)n1 | 61.32% |
| Cc1cc(C)cc(OCCN2CCn3c(C)nnc3C2)c1 | 20.41% |
| CCC(=O)c1ccc(OCC(=O)NC(C)c2nnc(C)[nH]2)cc1 (stereo not drawn) | -20.29% |
| Cc1nsc(C(=O)NCCc2ccc(F)cc2)n1 | -0.59% |
| CN1CCN(Cc2cnc(S(=O)(=O)CC3CC3)n2CC2CCCO2)CC1 (stereo not drawn) | 1.8% |
| Cc1ncsc1CN(Cc1ccccc1)Cc1ccncc1 | 61.06% |
| COC(=O)c1ccc2ccn(CC3COCCO3)c(=O)c2c1 (stereo not drawn) | 21% |
| CCOC(=O)Cn1nnnc1-c1ccccc1 | 23.9% |
| CC(=O)Nc1cccc(C(=O)Nc2cnc3n2CCCC3)c1 | 19.61% |
| C[C@@H]1CN(c2nc3c(cc2C(N)=O)CCC3)CC[C@@]1(O)C1CCC1 | 2.79% |
| COc1c(CNC2CCCc3ccccc32)c(C)nn1C (stereo not drawn) | 11.28% |
| Cc1nn2cc(CCNC(=O)c3cc(C(C)C)no3)nc2s1 | 11.9% |
| CN(Cc1ccsc1)C(=O)c1ccc(C2CCCO2)s1 (stereo not drawn) | -15.11% |
| CCC1=N[C@@]2(CC[C@@H]3CN(S(=O)(=O)CC(C)C)C[C@@H]32)C(=O)N1CC | 47.53% |
| Cn1cc(CN2CCC(F)(F)C3(CCN(c4ncccn4)C3)C2)cn1 (stereo not drawn) | 11.54% |
| Cc1nccc(C(=O)NC(CN2CCCC2=O)c2ccccc2)n1 (stereo not drawn) | -45.82% |
| COC(=O)c1ccc(C(=O)NCc2ccco2)nc1 | -44.93% |
| c1cc(-c2noc([C@@H]3CCCN3CC3CC3)n2)cc(N2CCCC2)n1 | 74.33% |
| CCOc1ncccc1NC(=O)Nc1c(C)nn(C(C)C)c1C | -10.87% |

| SMILES | INHIBITION |
| --- | --- |
| O=C1CC(NS(=O)(=O)N2CCOCC2)CN1CCc1ccccc1 (stereo not drawn) | 43.44% |
| CN(C)CC(=O)N1Cc2nc(C(=O)N3CCCN(C)CC3)oc2C1 | 13.25% |
| Cc1cc(NCCCC(F)(F)F)n2nc(C)cc2n1 | -2.24% |
| O=C(c1ccco1)N1CCCC2(CN(Cc3ccsc3)CCO2)C1 (stereo not drawn) | -26.14% |
| CN(C)c1nccc(-c2c[nH][nH]c2=O)n1 | 3.97% |
| CCC(C)C(=O)N(C)Cc1cc(F)ccc1N1CCC(OC)CC1 (stereo not drawn) | 15.56% |
| CCN(Cc1noc(C2CCC2)n1)C(=O)c1cnc2ccccc2c1 | 19.53% |
| CN(C)Cc1cnc2n1CCN(C(=O)NCc1ccccc1)CC2 | 53.44% |
| CN(Cc1ccncc1)C1COC2(CCN(Cc3cccs3)CC2)C1 (stereo not drawn) | -3.11% |
| C1CC(c2nnc(CN3CCCC3c3noc(C4CC4)n3)o2)C1 (stereo not drawn) | 21.43% |
| Nc1ccc(C(=O)N2C[C@H]3CC[C@@H](C2)N(Cc2ccccc2)C3)cn1 | 57.85% |
| CNC(=O)[C@H]1C[C@H]2OCC[C@H]2N(Cc2cccc3ccccc23)C1 | 16.6% |
| CCCc1nc(CN2CCOC(Cn3cncn3)C2)no1 (stereo not drawn) | 37.52% |
| O=C(NC1CCCN(c2ccccc2Cl)C1)c1ccc(=O)[nH]n1 (stereo not drawn) | 42.88% |
| Cc1cncc(CN2CC[C@@](O)(CNC(=O)c3c[nH]cn3)[C@H](O)C2)c1 | 19.36% |
| O=C(NCC1(O)CCSCC1)c1ccoc1 | 53.61% |
| Cc1noc(C2CCN(C(=O)c3ccc(C(F)(F)F)nc3)CC2)n1 | 5.05% |
| O=C(c1ccccc1)N1CCC2(CC1)CNc1c(F)cccc12 | -27.31% |
| COc1ccc(Cn2cc(C(=O)N(C)Cc3ccn[nH]3)nn2)cc1 | 20.71% |
| COc1ccc(OCCC(=O)N2CCCC2Cn2cccn2)cc1 (stereo not drawn) | -28.79% |
| CC(C)(C(=O)NCC(=O)N1CCCC1)c1ccccc1F | 5.47% |
| O=C1CC(NS(=O)(=O)N2CCOCC2)CN1Cc1ccc(F)cc1 (stereo not drawn) | 57.75% |
| CN(C)c1ncc(CNC2CC(=O)N(CCc3cccc(Cl)c3)C2)s1 (stereo not drawn) | 35.26% |
| Cc1cc(CN(C)C2CCCN(c3cccnn3)C2)on1 (stereo not drawn) | 13.35% |
| O=C(NCc1cc[nH]n1)N1CCN(c2ccccc2Cl)CC1 | -56.99% |

Reference: ChEMBL document CHEMBL4513216, “Probing the Open Global Health Chemical Diversity Library for Multistage-Active Starting Points for Next-Generation Antimalarials” (ACS Infect Dis, 2020)
